HP1b binding inh: inhibitors of HP1-beta chromodomain binding to methylated histone tails | hit rate 0.56% among 390,000 | Potency, µM (doses to about 114 µM), inactives show at the highest dose activity change, negative = inhibition, actives largely listed as inhibitors | AID 540317 | P83916 | AlphaScreen HP1-beta / biotin-H3K9me3 peptide binding; also: potency is read from the fitted curve at half-maximal effect; nearly all actives have a fitted effect of over 70% in size
Target sequence (P83916 whole entry, looked up): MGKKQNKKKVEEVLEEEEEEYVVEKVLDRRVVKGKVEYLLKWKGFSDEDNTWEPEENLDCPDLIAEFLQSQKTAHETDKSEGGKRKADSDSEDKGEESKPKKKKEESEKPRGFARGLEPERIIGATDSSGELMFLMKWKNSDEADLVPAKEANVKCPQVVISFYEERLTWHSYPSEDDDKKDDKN
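Compound inhibition of the preformed complex between 50 nM HP1-beta and 50 nM biotinylated H3K9me3 peptide was read by AlphaScreen. Buffer was PBS pH 7.4 with 0.01% Tween-20. Incubations ran 30 min at room temperature, with 10 ug/mL donor/acceptor beads.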
JMJD2A Tudor: blocks the human JMJD2A Tudor domain | Potency, µM (doses to about 114 µM), for the others: top-dose activity change, negative = inhibition, usual class: inhibitors | AlphaScreen JMJD2A-Tudor / H3K4me3 peptide binding | hit rate 4.4% among 390,000; also: potency is read from the fitted curve at half-maximal effect; % is scaled to controls: 0 for no effect and ±100 for the full control effect; nearly all actives have a fitted effect of over 50% in size
L3MBTL1 inh-1: L3MBTL1 (human) inhibition. hit rate 0.66% among 230,000. Potency, µM (doses to about 57.1 µM), without a hit: at the top dose activity, negative = inhibition, hits mostly inhibitors. AlphaScreen L3MBTL1–H3K9me1 peptide binding. Q9Y468; also: potency is read from the fitted curve at half-maximal effect; % is scaled to controls: 0 for no effect and ±100 for the full control effect; nearly all actives have a fitted effect of over 60% in size
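Read-out is AlphaScreen signal from streptavidin donor and nickel chelate acceptor beads (10 ug/mL final each) bridging L3MBTL1 (50 nM) and biotinylated K9-monomethylated H3(1-15) peptide (75 nM), after 30 min compound exposure at room temperature.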
G9a inh: G9a (human) methyltransferase inhibition; Q96KQ7; Potency, µM (highest dose often 102 µM), inactives show at the top dose activity, negative = inhibition, hits mostly inhibitors; AID 504332; hit rate 8.8% among 350,000; G9a H3K9 monomethylation, AlphaScreen, 2 h; also: potency is read from the fitted curve at half-maximal effect; % is scaled to controls: 0 for no effect and ±100 for the full control effect; nearly all actives have a fitted effect of over 75% in size
Target sequence (Q96KQ7 913-1193 limits assumed): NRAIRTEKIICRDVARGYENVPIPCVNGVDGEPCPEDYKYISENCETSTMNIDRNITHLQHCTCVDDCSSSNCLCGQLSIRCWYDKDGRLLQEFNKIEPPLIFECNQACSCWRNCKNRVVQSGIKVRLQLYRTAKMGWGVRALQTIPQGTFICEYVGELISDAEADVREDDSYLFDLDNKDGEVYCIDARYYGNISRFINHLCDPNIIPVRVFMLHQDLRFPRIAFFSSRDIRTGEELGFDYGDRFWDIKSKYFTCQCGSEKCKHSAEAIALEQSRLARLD
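Signal arises when biotinylated H3K9 peptide, once monomethylated, bridges streptavidin donor and antibody-captured acceptor beads. Enzyme at 20 nM was preincubated 15 min with test compounds; peptide 500 nM and SAM 20 uM then reacted for 2 h.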
BAZ2B block: inhibitors of human BAZ2B bromodomain; Potency, µM (doses to about 114 µM), for the others: top-dose activity change, negative = inhibition, hits mostly inhibitors; Q9UIF8; hit rate 4.4% among 360,000; AlphaScreen BAZ2B-H3K14Ac peptide displacement; also: potency is read from the fitted curve at half-maximal effect; % is scaled to controls: 0 for no effect and ±100 for the full control effect; nearly all actives have a fitted effect of over 60% in size
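Compounds, titrated to a top concentration of 110 uM, were incubated 30 min at room temperature with preformed BAZ2B/acetyl-K14 H3 peptide complex (50 nM each). Proximity signal was measured by AlphaScreen after 20 min with beads.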
Sfp inh: inhibitors of Bacillus subtilis Sfp phosphopantetheinyl transferase; Q9F4F7; Biochemical Sfp PPTase activity, qHTS; Potency, µM, for inactives: largest response in the series, negative = inhibition, actives largely listed as inhibitors; hit rate 3.5% among 310,000; AID 1490;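 also: the enzyme is Sfp with the accession as filed and its product quenches rhodamine fluorescence; potency is read from the fitted curve at half-maximal effect; 0% = enzyme reaction without inhibitor and -100% = no enzyme wells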
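Fluorescence-quenching assay: 15 nM Sfp-PPTase preincubated 15 min at room temperature with compound, then 5 uM rhodamine-CoA and 12.5 uM BHQ-2-labelled YbbR peptide added. Fluorescence (ex 525/em 598 nm) read at start and after 30 min; difference gives rate.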
L3MBTL1 inh-2: validation of human L3MBTL1 methyl-lysine binding inhibitors; AID 540279; L3MBTL1 methyl-lysine binding inhibition, biochemical qHTS; hit rate 91% among 500; shares compounds with L3MBTL1 inh-1; Potency, µM, hits mostly inhibitors; also: potency is read from the fitted curve at half-maximal effect; nearly all actives have a fitted effect of over 70% in size
L3MBTL1 ctr: AlphaScreen signal inhibition, L3MBTL1 hit counter-screen; Potency, µM (top dose mostly 57.1 µM), inactives show top-dose activity change, negative = inhibition, hits mostly inhibitors; AlphaScreen counterscreen, signal inhibition; 500 tested, under 10 active; shares compounds with L3MBTL1 inh-1; also: potency is read from the fitted curve at half-maximal effect; 0% is about no effect
12-hLO cuvette: blocks human 12-lipoxygenase product formation in cuvette. purified 12-hLO, cuvette UV 234 nm product formation. hit rate 60% among 35. Potency, µM, actives largely listed as inhibitors. AID 2163. shares compounds with BAZ2B block;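 active = compounds that slowed 12-hLO product formation enough to yield a measured IC50 potency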
JMJD2E inh-1: inhibitors of human JMJD2E demethylase, 8HQ series round 1; shares compounds with BAZ2B block; JMJD2E demethylase, FDH-coupled NADH fluorescence; Potency, µM (titrated, usually from 57 µM), for the others: top-dose activity, negative = inhibition, usual class: inhibitors; hit rate 89% among 130; AID 493212
Target sequence (B2RXH2 1-337 limits assumed): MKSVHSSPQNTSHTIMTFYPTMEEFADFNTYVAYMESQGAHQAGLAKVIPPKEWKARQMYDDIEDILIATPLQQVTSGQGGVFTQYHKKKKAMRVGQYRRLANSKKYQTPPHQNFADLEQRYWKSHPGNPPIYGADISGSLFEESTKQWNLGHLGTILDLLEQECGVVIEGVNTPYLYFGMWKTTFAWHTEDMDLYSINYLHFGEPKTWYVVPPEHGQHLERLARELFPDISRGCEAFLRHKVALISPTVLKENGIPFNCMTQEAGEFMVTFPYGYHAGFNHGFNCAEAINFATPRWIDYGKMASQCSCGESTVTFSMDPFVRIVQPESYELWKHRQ
ME-1 prolif: inhibitors of ME-1 leukemia cell proliferation, CBFb-RUNX1 project; AID 504370; shares compounds with BAZ2B block; Potency, µM (doses to about 56.1 µM), inactives show at the highest dose activity change, negative = inhibition, most hits filed as inhibitors; ME-1 cell proliferation, ATP luminescence, 48 h; hit rate 20% among 140
JMJD2E inh-2: confirmation of inhibitors of human JMJD2E demethylase; shares compounds with JMJD2A Tudor; Recombinant JMJD2E, FDH-coupled NADH fluorescence (FDH is formaldehyde dehydrogenase); Potency, µM (top dose mostly 56.8 µM), without a hit: at the highest dose activity change, negative = inhibition, usual class: inhibitors; hit rate 93% among 140; AID 2677
FDH counter: counter-screen for JMJD2E inhibitors: Pseudomonas putida formaldehyde dehydrogenase; shares compounds with JMJD2A Tudor; FDH enzyme assay, NADH fluorescence kinetic; Potency, µM (top dose mostly 56.7 µM), without a hit: top-dose activity, negative = inhibition, hits mostly inhibitors; hit rate 10% among 140; AID 2680
The depositor's hits bear a star; i = inactive; ? = inconclusive; . = no result given; [ ] = remark or other dose. Rows were chosen to be rich in hits. Some 12% of all compounds tested hit in one or more screens of this group. Unless noted, calls follow the shape of the dose curve; as a rule, active = well fitted curve in the direction sought with a large enough effect; inconclusive = small, poorly fitted or top-dose-only effect, or another doubt; inactive = no such curve, though single readings can be large; an effect the other way counts as inactive or inconclusive.

SMILES | HP1b binding inh | JMJD2A Tudor | L3MBTL1 inh-1 | G9a inh | BAZ2B block | Sfp inh | ME-1 prolif | others
Cc1ccnc(NC(c2cccnc2)c2ccc3cccnc3c2O)c1 (stereo not given) | ? | 22µM* | 13µM* | 6.3µM* | 7.1µM* | ? | . | L3MBTL1 inh-2=11*;L3MBTL1 ctr=-91%;JMJD2E inh-2=32µM*;FDH counter=?
COc1cccc(-c2sc3ccccc3c2-c2ccc(OCCN3CCCCC3)cc2)c1 | -11% | ? | -3% | . | . | . | .
O=C(OCC1OC(OC(=O)c2cc(O)c(O)c(OC(=O)c3cc(O)c(O)c(O)c3)c2)[C@@H](OC(=O)c2cc(O)c(O)c(OC(=O)c3cc(O)c(O)c(O)c3)c2)C(OC(=O)c2cc(O)c(O)c(OC(=O)c3cc(O)c(O)c(O)c3)c2)C1OC(=O)c1cc(O)c(O)c(OC(=O)c2cc(O)c(O)c(O)c2)c1)c1cc(O)c(O)c(OC(=O)c2cc(O)c(O)c(O)c2)c1 (stereo not given in full) | . | . | . | ? | . | 11µM* | 22µM*
COc1cccc(Cn2c(C)c(CNCc3cccc(C)c3)c(C(=O)O)c2C)c1 | 0% | -28% | . | ? | ? | . | .
CCC(=O)NC(c1ccc(C)cc1)c1cc([N+](=O)[O-])c2cccnc2c1O (stereo not given) | -16% | 22µM* | 22µM* | ? | 4µM* | ? | . | 12-hLO cuvette=2.3µM*;JMJD2E inh-1=13µM*;JMJD2E inh-2=13µM*;FDH counter=-27%
Oc1ccc(/C=N/NC(=S)Nc2cccnc2)c(O)c1O | 5µM* | 3.5µM* | . | -174%[59 µM] | 2.2µM* | 3.5µM* | ?
O=S(=O)(c1ccc2c(c1)CCCC2)N1CCN(c2nc(-c3cccs3)nc3ccccc23)CC1 | 19% | -13% | . | . | . | . | .
CC1CCc2nc3ncn(Cc4cccc(F)c4)c(=O)c3cc2C1 (stereo not given) | 11%[57 µM] | -20% | . | -1%[59 µM] | -2% | . | .
Nc1ccn([C@@H]2O[C@H](CO)[C@@H](O)[C@@H]2O)c(=O)n1 | 29% | 0% | 6% | -13%[59 µM] | ? | 2% | 0.28µM*
Cc1cc(C(=O)NC2Cc3ccccc3C2)c(C)o1 | 15% | -17% | 0% | . | -12% | -5% | -39%[25.6 µM]
CC(=O)n1c2c(c3ccccc31)OC(N)=C(C#N)C2c1ccc(C(C)C)cc1 (stereo not given) | 10% | -35% | -5% | ? | -39%[57.1 µM] | -1% | .
C/C(CC(=O)Nc1c(C)cc(C)cc1C)=N\NC(=O)Cc1ccccc1 | 0% | -13% | . | -2% | -7% | 6% | .
COc1ccc(OC)c(-c2c3cc(O)c(=O)cc-3oc3cc(O)c(O)cc23)c1 | ? | 1.6µM* | 0.79µM* | 6.3µM* | 2.8µM* | 11µM* | 22µM*
Cc1ccc(C(=O)N2CCC(C)CC2)cc1C | 18% | -2% | 3% | ? | 2% | 14% | .
COc1ccc(-c2csc(N)n2)cc1 | 4% | -27% | -1% | ? | -11% | 4% | -11%[25.6 µM]
Cc1occc1-c1nnc(SCC(=O)Nc2ccccc2)n1C | 20% | -6% | 0% | 8%[12.7 µM] | -26% | 12% | .
COc1ccccc1/C=C1\SC(=O)N(CCC(=O)NCCCn2ccnc2)C1=O | 26% | -4% | . | . | ? | 3% | .
CCNC1=C(Cl)C(=O)c2ccccc2C1=O | ? | 50µM* | . | ? | 35µM* | -7% | ?
COc1ccc2c(c1)-c1nc(N)sc1CC2 | ? | ? | -23% | 25µM* | ? | -13% | 8%[25.6 µM]
O=C1c2ccccc2C(=O)N1/N=C/c1ccc(O)c(O)c1O | 22µM* | 22µM* | . | ? | ? | 7.9µM* | ?
O=C(c1ccccc1)N1CCN(C(=O)c2cccnc2)CC1 | 20% | 1% | 0% | ? | 1% | -3% | .
CCOc1ccc(CCNC(=O)CSCc2nc(-c3cccc(C)c3)oc2C)cc1OCC | 5% | -33% | . | -39%[59 µM] | -38% | . | .
O=C(CSc1nc2ccccc2n1Cc1ccccc1)N/N=C/c1ccco1 | 15% | -6% | -1% | 1%[59 µM] | -1% | ? | .
Oc1ccc(/C=N/NC(=S)Nc2cccnc2)c(O)c1 | -13% | 40µM* | 8.9µM* | 25µM* | 2.8µM* | -2% | 14µM*
CCOC(=O)CN(Cc1ccccc1)C(C(=O)NC1CCCCC1)c1ccc(C)cc1 (stereo not given) | 21% | -9% | . | 15%[59 µM] | 11% | . | .
Fc1ccc([C@H]2CCNCC2COc2ccc3c(c2)OCO3)cc1 (stereo not given in full) | . | . | . | -21%[2.33 µM] | . | 18% | -30%
O=C(NN1C(=O)CSC1=S)C(=O)NN1C(=O)CSC1=S | -28% | 32µM* | 0.79µM* | ? | ? | ? | -10%
CCOC(=O)[C@H](CCc1ccccc1)N[C@@H](C)C(=O)N1[C@H](C(=O)O)C[C@H]2CCCC[C@@H]21 | . | . | . | -18%[59 µM] | . | 10% | -29%
O=C(CN1CCc2ccccc2C1)Nc1ccc(OC(F)(F)F)cc1 | 85% | 30% | . | -14%[2.33 µM] | 18% | 16% | .
CC(=O)NC(c1cc(F)c2cccnc2c1O)C1CC1 (stereo not given) | 33% | 79µM* | ? | ? | 50µM* | . | . | 12-hLO cuvette=i;JMJD2E inh-1=29µM*
